# Several values for one entry are separate records, joined by “and”; a condition that tells them apart may be missing. Equal values may be shown once. Compounds without any hit were thinned out: in the full panel of roughly 79,000, 15% have a hit. Unmarked numbers belong to inactive results. Activity calls are given as the source filed them. No stated cut-off is given here; in the data, active means growth inhibition above about 70%; inactive means the rest.
# Tests used:
# [1] = NCI Yeast Anticancer Drug Screen. Data for the rad50 strain (AID 155);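 further: 0% = growth of vehicle-only cultures of the same strain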; conditions: S. cerevisiae rad50 strain growth inhibition; at 50.0 µM; stronger effect = higher value
# Outline: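 Yeast carrying a defined DNA repair defect were exposed to test compounds, and growth was compared with vehicle-treated controls to give percent inhibition.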
# [2] = NCI Yeast Anticancer Drug Screen. Data for the mec2-1 strain (AID 157); conditions: S. cerevisiae mec2-1 strain, at 50.0 µM, stronger effect = higher value
# Outline: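 Strain: mec2-1 (DNA repair/cell cycle alteration). Compound exposure, then growth measured; inhibition expressed relative to vehicle.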
# [3] = NCI Yeast Anticancer Drug Screen. Data for the sgs1 mgt1 strain (AID 161);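 further: 0% = growth of cultures given vehicle only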; conditions: S. cerevisiae sgs1 mgt1 strain, at 50.0 µM, stronger effect = higher value
# Outline: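 Genetically altered yeast, compound exposure, growth inhibition relative to vehicle.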
# [4] = NCI Yeast Anticancer Drug Screen. Data for the cln2 rad14 strain (AID 165);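 further: 0% = growth equal to vehicle treated cultures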; conditions: S. cerevisiae cln2 rad14 strain, at 50.0 µM, stronger effect = higher value
# Outline: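 Compounds are applied to the cln2 rad14 yeast strain, and growth is then compared with that of vehicle-treated cultures to give inhibition.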
# [5] = NCI Yeast Anticancer Drug Screen. Data for the bub3 strain (AID 167); conditions: S. cerevisiae bub3 mutant strain, at 50.0 µM, stronger effect = higher value
# Outline: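 Compounds were applied to a genetically altered yeast strain carrying a cell-cycle control defect. Growth inhibition was scored against vehicle-treated controls.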
# [6] = NCI Yeast Anticancer Drug Screen. Data for the mlh1 rad18 strain (AID 175); conditions: S. cerevisiae mlh1 rad18 strain growth inhibition; at 50.0 µM; stronger effect = higher value
# Outline: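 Read-out is yeast growth inhibition, calculated against vehicle-only controls. The compound was applied to a strain engineered with DNA damage repair alterations.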
Compound,growth inhibition [1],growth inhibition [2],growth inhibition [3],growth inhibition [4],growth inhibition [5],growth inhibition [6]
N#CC(C#N)=Cc1ccc(Cl)cc1,13.6% and 9.25%,-2.05% and -21.4%,8.5% and 19.9%,3.45% and -9.95%,-8.1% and 0.15%,20.7% and 20.1%
CN(C)CCO,-21.4%,11.5%,4.55%,-1.65%,23.4%,35.4%
O=[N+]([O-])c1cccc2c([N+](=O)[O-])cccc12,3.6%,5.2%,-1.15%,-4.85%,-0.7%,0.05%
N#CCc1ccccc1,8.5% and -45.5%,17.6% and 3.2%,-7.35% and -21.4%,13.7% and 5.6%,15.4% and -1.05%,4.85% and -6.65%
CC(=O)[O-].Cn1ccnc1CNCc1nccn1C.[Cu+2].[O-][Cl+3]([O-])([O-])[O-],18.9%,3.2%,3.3%,18.6%,-1.4%,5.25%
CC1(C)N=C(N)N=C(N)N1c1cccc(CCC(=O)Nc2ccc[n+](Cc3ccc(S(=O)(=O)F)cc3)c2)c1,-1.3%,-8.35%,13.4%,-17.8%,-9.55%,-11.9%
C[n+]1cccc(C2CCC[N+]2(C)C)c1 (configuration not stated),4.4%,7.85%,8.15%,-10.9%,-9%,-4.6%
O=C1C=CC(=Nc2cc(Cl)c(O)c(Cl)c2)C=C1,26.6%,42.5%,32.5%,20.1%,31.1%,42.8%
O=C(CC([Se]c1ccccc1)c1ccccc1)c1ccccc1 (configuration not stated),98% (active),88.8% (active),95.7% (active),89.4% (active),93.7% (active),98% (active)
Cc1ccc2[nH]cc(CCN(C)C)c2c1,22.6%,-16.5%,8.25%,7.65%,10.2%,19.6%
CCOP(=O)(OCC)C(C)(CC)/N=C(\N)NC#N (configuration not stated),-4.8%,-36.9%,-8.85%,12%,15%,-18.1%
CC12OC1(C)C1C(=O)OCC1C2=O (configuration not stated),3.4%,3.6%,-3.45%,3.95%,3%,-0.95%
O=NNc1ncc(Cl)cc1Cl,4.9%,-23.8%,-6.05%,-4.7%,14.2%,8.65%
CCCCCOP(=O)(OCCCCC)C(=O)Nc1ccc([N+](=O)[O-])cc1,-12.9%,4.85%,-5.25%,-3.2%,-1.8%,10.9%
O=C1NC(=O)C2(O)NC(=O)NC2(O)N1 (configuration not stated),-27.1%,-9.5%,3.15%,-10.8%,-22.4%,18.1%
Cc1csc(CP(=O)(OC(C)C)OC(C)C)n1,-22.6%,-47%,-21.6%,-13.2%,3.35%,-5.8%
CCN(CC)CCN(Cc1ccccc1)C(=O)C(O)(c1ccccc1)c1ccccc1,-0.4%,-23.6%,-4.05%,-39.4%,-1.5%,-24.6%
O=C(O)CC1NCc2cc3ccccc3nc21 (configuration not stated),6.4%,-13.2%,-17.2%,10%,-0.8%,16.6%
O=C(COc1ccc(Cl)c(Cl)c1)NCCc1cc[n+](Cc2ccc(Cl)cc2S(=O)(=O)F)cc1,7.45%,5.4%,-9.05%,31.5%,1.8%,11.9%

Compound,growth inhibition [1],growth inhibition [2],growth inhibition [3],growth inhibition [4],growth inhibition [5],growth inhibition [6]
ClC(OC(Cl)C(Cl)(Cl)Cl)C(Cl)(Cl)Cl (configuration not stated),52%,6.1%,30.9%,20.9%,46.5%,26.2%
CCCNP(=S)(NCCC)NCCC,1%,-10.4%,8.5%,-16.4%,0%,22%
OP(=S)(OCc1ccccc1)OCc1ccccc1,18.9%,19.6%,5.95%,-13.8%,17.9%,4.55%
Cc1ccc(C2=NOP(c3ccccc3)(c3ccccc3)(c3ccccc3)C2)cc1,19.5%,2.7%,39%,-37.8%,23.6%,23.9%
O=[P+](O)c1cc2ccccc2c2ccccc12,-33%,17.2%,-4.75%,-46.2%,-10.9%,1.35%
CC(=O)Nc1ncc2ccccc2c1-c1ccc(NC(=O)CCN(CCCl)CCCl)cc1,84.5% (active),-0.45%,12.2%,-30.1%,17.6%,-9.2%
N#CC(C#N)=Cc1cccc(C=C(C#N)C#N)c1,-0.55%,-3.65%,12.9%,8.3%,0.65%,-24.6%
NC(Cc1cc([N+](=O)[O-])ccc1CN(CCCl)CCCl)C(=O)O (configuration not stated),41.5%,29.8%,42%,19.5%,40.1%,39.6%
Cc1c([N+](=O)[O-])cc2c(c1[N+](=O)[O-])C(C)(C)CC2(C)C,-18.9%,-22.5%,-9.2%,10.4%,14.8%,-6.3%
Oc1cc(Cl)c(O)c(Cl)c1,2.9%,-2.05%,4.15%,-37.9%,-20.2%,-7.55%
CCCCC(=O)O.[Ni],-11.2%,-2.65%,-9.7%,-32%,-30.9%,-14.1%
O=C(CC(=O)C(F)(F)C(F)(F)C(F)(F)F)c1ccco1.[Ni],17.2%,3.8%,27.9%,-9.9%,2%,34.6%
Brc1ccc2nncc(N3CC3)c2c1,-13.2%,-16.6%,4.55%,8.5%,-9.3%,-20.6%
CC(=O)OC1=CCC2(C)C(CCC3C4CCC(OC(C)=O)C4(C)CCC32)C1=O (configuration not stated),87.5% (active),79.4% (active),87.5% (active),72.3% (active),73.5% (active),85.3% (active)
CN(Cc1cnc2nc(N)nc(N)c2n1)c1ccc(C(=O)NC(CCC(=O)NCC(P(=O)(O)O)P(=O)(O)O)C(=O)O)cc1 (configuration not stated),-12.6%,-28.2%,-28.9%,-28.1%,-15.8%,-20.1%
CCCCSP(=S)(SCCCC)c1ccc(Cl)cc1,30.7%,9.4%,13.8%,17.6%,19%,14.2%
NCCN.NCCN.O=C([O-])CCl.O=C([O-])CCl.[Co+3].[O-][Cl+3]([O-])([O-])[O-],-23.8%,3.45%,-43.2%,8.4%,-18.5%,-9%
CC(=O)OC1CCC2(C)C3CCC4(C)C(Oc5ccccc5)CCC4C3CC(Br)C2(O)C1 (configuration not stated),-48%,-29.9%,-35.9%,2.75%,-31.6%,-43%
